Source: PubChem BioAssay AID686978 (National Center for Advancing Translational Sciences (NCATS), 2013)
The campaign covered roughly 420,000 compounds. About 64,000 (15%) were called active. About 27% were inconclusive and are not listed. Calls follow the shape of the dose curve; as a rule, active = well fitted inhibition curve with a large enough effect; inconclusive = small, poorly fitted or top-dose-only effect; inactive = flat fitted curve, though single readings scatter. Only a sample is shown.

Experiment: qHTS for Inhibitors of human tyrosyl-DNA phosphodiesterase 1 (TDP1): qHTS in cells in absence of CPT; also: nearly all actives have a fitted effect of over 55% in size
Conditions: DT40 Tdp1-/- hTDP1 cells, no CPT, ATP luminescence, 48 h; activity change, negative = growth inhibition: at 46.2 µM (top of the series)
In short: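 Compound effects on proliferation are scored in DT40 Tdp1-/-;hTDP1 cells in the absence of CPT. ATP levels (CellTiter-Glo luminescence) are recorded after a ≥48 hr, 37 °C incubation.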
% is scaled to controls: 0 for no effect and ±100 for the full control effect; potency is read from the fitted curve at half-maximal effect.

Compound	activity change, negative = growth inhibition	Potency
N#CC1=C(N)N(c2ccc(F)cc2)C(=O)C1	-14.7% (inactive)	–
CCCNC(=O)C(CC)n1nc(CC)n2c(cc3oc(C)cc32)c1=O (stereo unspecified)	–	20.6 µM (active)
Cc1ccc(/C=C2\CCn3c2nc2cc(C(=O)O)ccc2c3=O)c(C)c1	-17.8% (inactive)	–
COC(=O)c1cc(CNC(=O)CC(C)c2ccccc2)ccc1OC (stereo unspecified)	-11.8% (inactive)	–
NNc1nnc(Cc2ccncc2)c2ccccc12	-14.2% (inactive)	–
Cc1c(C(=O)CN2CCOCC2)[nH]c2ccccc12	-6.49% (inactive)	–
CCC(C)(C)NC(=O)/C=C/c1cc(OC)c(OC)c(S(=O)(=O)N2CCc3ccccc32)c1	-16% (inactive)	–
CCOc1ccc2[nH]c(=O)c(CN(Cc3nnnn3CCc3ccccc3)CC3CCCO3)cc2c1 (stereo unspecified)	–	14.6 µM (active)
Cn1cccc1C(=O)N1CCC[C@@]2(CCN(Cc3nccs3)C2)C1	-6.43% (inactive)	–
CN(C(=O)CSc1nnc(Nc2ccccc2)s1)C1CCS(=O)(=O)C1 (stereo unspecified)	-10.7% (inactive)	–
Cc1cc(C(C)(C)C)n2nc(C)c(-c3ccccc3)c2n1	-10.7% (inactive)	–
N#CC1(NC(=O)COc2ccc3oc4ccccc4c3c2)CCCCC1	-3.82% (inactive)	–
CSc1nnc(NC(=O)c2nc(S(=O)(=O)Cc3ccc(C)cc3)ncc2Cl)s1	–	4.11 µM (active)
O=C(Nc1cccc([N+](=O)[O-])c1)Nc1ccc(Cl)cn1	-3.01% (inactive)	–
Cc1ccc(S(=O)(=O)c2nnn3c2nc(N2CCN(c4ccccn4)CC2)c2ccccc23)cc1	0.726% (inactive)	–
CSCCC(NC(N)=O)C(=O)N(C)CC(=O)Nc1ccc(C)cc1 (stereo unspecified)	-6.89% (inactive)	–

Compound	activity change, negative = growth inhibition	Potency
COc1ccc(CS(=O)/C(Cl)=C(/Cl)C(=O)Nc2ccc(OC)nc2)cc1 (stereo unspecified)	–	0.13 µM (active)
O=C(CCl)Nc1cccc(CP(=O)(c2ccccc2)c2ccccc2)c1	–	2.59 µM (active)
COC(C(=O)Nc1ccc(C(C)=O)cc1)c1ccccc1 (stereo unspecified)	-5.81% (inactive)	–
CCCc1nc2scc(-c3ccc(C)cc3)c2c(=O)n1N	–	18.4 µM (active)
CCCCN(CC)C(=S)Nc1ccc2nc3n(c(=O)c2c1)CCCCC3	-23.6% (inactive)	–
COC(=O)CSc1nnc(-c2cccnc2)o1	-7.69% (inactive)	–
O=C1CCCCC(=O)c2ccccc2N1	-4.74% (inactive)	–
NC(=O)CCC(NS(=O)(=O)c1ccc(Cl)cc1)C(=O)NCc1ccccc1Cl (stereo unspecified)	-4.28% (inactive)	–
COc1cc(/C=C/c2ccc(/C=C/c3cc(OC)c(OC)c(OC)c3)cc2)cc(OC)c1OC	-25.1% (inactive)	–
Cc1cc(C)c(C#N)c(SCc2ccccc2C(=O)O)n1	-15% (inactive)	–
C=CCOc1ccccc1CNn1c(C)n[nH]c1=S	-17.6% (inactive)	–
CCC(=O)c1ccc(OCC(O)Cn2nc(C)c(C(C)=O)c2C)cc1 (stereo unspecified)	-0.93% (inactive)	–
FC(F)Oc1ccccc1C1CC(c2ccc(Br)s2)Nc2ncnn21 (stereo unspecified)	–	16.4 µM (active)
Cc1nonc1C(=O)N/N=C/c1ccc(O)cc1	-7.64% (inactive)	–
CC(=O)Nc1ccn(Cc2c(F)cccc2Cl)n1	-21.4% (inactive)	–
